# This is one part of a sample in which the strongest signals are shown more often than they occur.
# Experiments:
# Assay in all cases: glycan array binding signal (z-score within array); higher = stronger binding
# Conditions in all cases: glycan notation: IUPAC condensed, linker removed
# [1] = molecular target: Gal3S(b1-4)[Fuc(a1-3)]GlcNAc
# How it was run: (§1)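 Glycan array data came from 3228 arrays in the Consortium for Functional Glycomics database, and only arrays with an available protein sequence were kept. Glycan names were put into IUPAC-condensed notation, and columns mapping to the same glycan were averaged. The binding signal is a within-array Z-score, averaged across arrays of one protein sequence run at different concentrations or buffers and across linkers. A negative Z-score can be read as non-binding.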
# [2] = molecular target: GalNAc(a1-3)GalNAc(b1-3)Gal(a1-4)Gal(b1-4)GlcNAc
# How it was run: as §1
# Glc(a1-4)Glc = molecular target: Glc(a1-4)Glc
# How it was run: as §1
# [3] = molecular target: GlcA3S(b1-3)Gal(b1-4)GlcNAc(b1-3)Gal(b1-4)Glc
# How it was run: as §1
# [4] = molecular target: GlcNAc(a1-4)Gal(b1-3)GlcNAc
# How it was run: as §1
# [5] = molecular target: GlcNAc(a1-4)Gal(b1-4)GlcNAc(b1-3)Gal(b1-4)Glc
# How it was run: as §1
# [6] = molecular target: GlcNAc(b1-3)Gal(b1-4)GlcNAc(b1-2)Man(a1-3)[GlcNAc(b1-3)Gal(b1-4)GlcNAc(b1-2)Man(a1-6)]Man(b1-4)GlcNAc(b1-4)[Fuc(a1-6)]GlcNAc
# How it was run: as §1
# [7] = molecular target: GlcNAc(b1-3)Gal(b1-4)GlcNAc(b1-2)[GlcNAc(b1-3)Gal(b1-4)GlcNAc(b1-6)]Man(a1-6)[GlcNAc(b1-3)Gal(b1-4)GlcNAc(b1-2)Man(a1-3)]Man(b1-4)GlcNAc(b1-4)GlcNAc
# How it was run: as §1
# [8] = molecular target: GlcNAc(b1-3)Gal(b1-4)GlcNAc(b1-3)Gal(b1-4)GlcNAc(b1-2)Man(a1-3)[GlcNAc(b1-3)Gal(b1-4)GlcNAc(b1-3)Gal(b1-4)GlcNAc(b1-2)Man(a1-6)]Man(b1-4)GlcNAc(b1-4)[Fuc(a1-6)]GlcNAc
# How it was run: as §1
# [9] = molecular target: GlcNAc(b1-3)[GlcNAc(b1-4)][GlcNAc(b1-6)]GlcNAc
# How it was run: as §1
# [10] = molecular target: GlcNAc(b1-4)GlcNAc(b1-4)GlcNAc(b1-4)GlcNAc(b1-4)GlcNAc
# How it was run: as §1
# GlcNAc(b1-6)GalNAc = molecular target: GlcNAc(b1-6)GalNAc
# How it was run: as §1
# [11] = molecular target: GlcNAc6S(b1-3)Gal(b1-4)GlcNAc
# How it was run: as §1
# [12] = molecular target: Man(a1-2)Man(a1-2)Man(a1-3)Man
# How it was run: as §1
# Man(a1-3)[Man(a1-6)]Man = molecular target: Man(a1-3)[Man(a1-6)]Man
# How it was run: as §1
# [13] = molecular target: Man(a1-3)[Man(a1-6)]Man(a1-6)[Man(a1-2)Man(a1-3)]Man(b1-4)GlcNAc(b1-4)GlcNAc
# How it was run: as §1
# [14] = molecular target: Man(a1-3)[Man(a1-6)]Man(b1-4)GlcNAc(b1-4)GlcNAc
# How it was run: as §1
# Man(a1-6)Man = molecular target: Man(a1-6)Man
# How it was run: as §1
# [15] = molecular target: Neu5Ac(a2-3)Gal(b1-3)GalNAc
# How it was run: as §1
# [16] = molecular target: Neu5Ac(a2-3)Gal(b1-4)GlcNAc(b1-2)Man(a1-3)[Neu5Ac(a2-3)Gal(b1-4)GlcNAc(b1-2)Man(a1-6)]Man(b1-4)GlcNAc(b1-4)[Fuc(a1-6)]GlcNAc
# How it was run: as §1
# [17] = molecular target: Neu5Ac(a2-3)Gal(b1-4)GlcNAc(b1-3)Gal(b1-4)GlcNAc(b1-3)Gal(b1-4)GlcNAc(b1-2)Man(a1-3)[Neu5Ac(a2-3)Gal(b1-4)GlcNAc(b1-3)Gal(b1-4)GlcNAc(b1-3)Gal(b1-4)GlcNAc(b1-2)Man(a1-6)]GalNAc
# How it was run: as §1
# [18] = molecular target: Neu5Ac(a2-3)Gal(b1-4)GlcNAc(b1-6)GalNAc
# How it was run: as §1
# [19] = molecular target: Neu5Ac(a2-3)Gal(b1-4)[Fuc(a1-3)]GlcNAc(b1-3)GalNAc
# How it was run: as §1
# [20] = molecular target: Neu5Ac(a2-3)[GalNAc(b1-4)]Gal(b1-4)Glc
# How it was run: as §1
# [21] = molecular target: Neu5Ac(a2-6)Gal(b1-3)GlcNAc(b1-3)[Gal(b1-4)GlcNAc(b1-6)]Gal(b1-4)Glc
# How it was run: as §1
# [22] = molecular target: Neu5Ac(a2-6)Gal(b1-4)GlcNAc(b1-2)Man(a1-3)[Man(a1-6)]Man(b1-4)GlcNAc(b1-4)GlcNAc
# How it was run: as §1
# [23] = molecular target: Neu5Ac(a2-6)Gal(b1-4)GlcNAc(b1-2)Man(a1-3)[Neu5Ac(a2-6)Gal(b1-4)GlcNAc(b1-2)Man(a1-6)]Man(b1-4)GlcNAc(b1-4)GlcNAc
# How it was run: as §1
# [24] = molecular target: Neu5Ac(a2-6)Gal(b1-4)GlcNAc(b1-2)Man(a1-3)[Neu5Ac(a2-6)Gal(b1-4)GlcNAc(b1-2)Man(a1-6)]Man(b1-4)GlcNAc(b1-4)[Fuc(a1-6)]GlcNAc
# How it was run: as §1
# [25] = molecular target: Neu5Ac(a2-6)Gal(b1-4)GlcNAc(b1-2)Man(a1-6)[Gal(b1-4)GlcNAc(b1-2)Man(a1-3)]Man(b1-4)GlcNAc(b1-4)GlcNAc
# How it was run: as §1
# [26] = molecular target: Neu5Ac(a2-6)Gal(b1-4)GlcNAc(b1-2)Man(a1-6)[Man(a1-3)]Man(b1-4)GlcNAc(b1-4)GlcNAc
# How it was run: as §1
# Neu5Ac(a2-6)GalNAc = molecular target: Neu5Ac(a2-6)GalNAc
# How it was run: as §1
# [27] = molecular target: Neu5Gc(a2-3)Gal(b1-3)[Fuc(a1-4)]GlcNAc
# How it was run: as §1
# [28] = molecular target: Neu5Gc(a2-8)Neu5Ac(a2-3)Gal(b1-4)GlcNAc
# How it was run: as §1
binder,measurement,setting,value
RBMC1 (Vibrio cholerae) (protein) QQSQRVVTADNLMYLRSGFAIDAIGTTVNNLVGGPVQGTNGGVLRAPIALDQLQSVEVTSGLYNWGGYHIVAIKFTMKDGSSVLLGSTHYASNKKVETYTVPQGKRIKQINVWTGGWLVEGFQFVY,glycan array binding signal (z-score),[1],-0.188
same,glycan array binding signal (z-score),[2],-0.064
same,glycan array binding signal (z-score),Glc(a1-4)Glc,-0.216
same,glycan array binding signal (z-score),[3],-0.217
same,glycan array binding signal (z-score),[4],-0.355
same,glycan array binding signal (z-score),[5],-0.284
same,glycan array binding signal (z-score),[6],2.83
same,glycan array binding signal (z-score),[7],-0.295
same,glycan array binding signal (z-score),[8],2.5
same,glycan array binding signal (z-score),[9],-0.158
same,glycan array binding signal (z-score),[10],-0.358
same,glycan array binding signal (z-score),GlcNAc(b1-6)GalNAc,-0.289
same,glycan array binding signal (z-score),[11],-0.267
same,glycan array binding signal (z-score),[12],-0.395
same,glycan array binding signal (z-score),Man(a1-3)[Man(a1-6)]Man,0.002
same,glycan array binding signal (z-score),[13],0.166
same,glycan array binding signal (z-score),[14],1.13
same,glycan array binding signal (z-score),Man(a1-6)Man,1.1
same,glycan array binding signal (z-score),[15],-0.226
same,glycan array binding signal (z-score),[16],3.39
same,glycan array binding signal (z-score),[17],0.281
same,glycan array binding signal (z-score),[18],-0.114
same,glycan array binding signal (z-score),[19],-0.194
same,glycan array binding signal (z-score),[20],-0.432
same,glycan array binding signal (z-score),[21],-0.461
same,glycan array binding signal (z-score),[22],10.4
same,glycan array binding signal (z-score),[23],4.94
same,glycan array binding signal (z-score),[24],11.9
same,glycan array binding signal (z-score),[25],3.13
same,glycan array binding signal (z-score),[26],-0.031
same,glycan array binding signal (z-score),Neu5Ac(a2-6)GalNAc,-0.35
same,glycan array binding signal (z-score),[27],-0.039
same,glycan array binding signal (z-score),[28],-0.406
